Source: PubChem
JMJD2A Tudor – blocks the human JMJD2A Tudor domain; O75164; AlphaScreen JMJD2A-Tudor / H3K4me3 peptide binding; Potency, µM (series often up to 114 µM), actives largely listed as inhibitors; 390,000 tested, 4.4% active; AID 504339; note: nearly all actives have a fitted effect of over 50% in size
BAZ2B block – blocks human BAZ2B; Q9UIF8; AlphaScreen BAZ2B-H3K14Ac peptide displacement; Potency, µM (top dose mostly 114 µM), actives largely listed as inhibitors; 360,000 tested, 4.4% active; note: nearly all actives have a fitted effect of over 60% in size
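AlphaScreen displacement of biotin-H3(5-23)K14Ac peptide (50 nM final) from BAZ2B (50 nM final) in PBS pH 7.4, 0.01% Tween-20; complex preformed 30 min RT, then compounds (top 110 uM) 30 min RT, beads 20 min dark.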
G9a block – G9a (human) methyltransferase inhibition | Q96KQ7 | G9a H3K9 monomethylation, AlphaScreen, 2 h | Potency, µM (titrated, usually from 102 µM), hits mostly inhibitors | 350,000 tested, 8.8% active; note: nearly all actives have a fitted effect of over 75% in size
Target sequence (Q96KQ7 913-1193 limits assumed): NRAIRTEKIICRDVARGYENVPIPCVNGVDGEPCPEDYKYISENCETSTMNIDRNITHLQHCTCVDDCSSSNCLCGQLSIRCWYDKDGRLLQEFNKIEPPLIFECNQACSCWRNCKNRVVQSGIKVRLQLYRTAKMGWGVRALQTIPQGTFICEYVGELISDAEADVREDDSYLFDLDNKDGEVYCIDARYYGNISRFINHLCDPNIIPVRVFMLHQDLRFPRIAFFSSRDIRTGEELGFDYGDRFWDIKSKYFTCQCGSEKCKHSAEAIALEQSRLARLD
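Enzyme 20 nM + cpd, 15 min RT; add b-H3K9 pep 500 nM / SAM 20 uM; 2 h RT; anti-H3K9me1 Ab 0.5 ug/mL + SA donor / anti-rabbit acceptor beads 20 ug/mL each, 10 min; AlphaScreen read.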
Sfp inh – blocks B. subtilis Sfp PPTase activity. 310,000 tested, 3.5% active. AID 1490. Biochemical Sfp PPTase activity, qHTS. Q9F4F7. Potency, µM, actives largely listed as inhibitors;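 note: the enzyme is Sfp with the accession as filed and its product quenches rhodamine fluorescence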
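Compounds were incubated with enzyme (final 15 nM) for 15 min at room temperature before substrate addition started the reaction. Fluorescence at 525 nm excitation, 598 nm emission was recorded immediately and after 30 minutes.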
PLK1 PBD inh – inhibitors of human PLK1 polo-box domain binding; P53350; Plk1 PBD binding of FITC phosphopeptide, fluorescence polarization; Potency, µM, usual class: inhibitors; 360,000 tested, 2.8% active; AID 720504; note: series mostly up to about 57 µM; nearly all actives have a fitted effect of over 65% in size
HP1b binding inh – inhibitors of HP1-beta chromodomain binding to methylated histone tails | P83916 | AlphaScreen HP1-beta / biotin-H3K9me3 peptide binding | Potency, µM (top dose mostly 114 µM), hits mostly inhibitors | 390,000 tested, 0.56% active; note: nearly all actives have a fitted effect of over 70% in size
Target sequence (P83916 whole entry, looked up): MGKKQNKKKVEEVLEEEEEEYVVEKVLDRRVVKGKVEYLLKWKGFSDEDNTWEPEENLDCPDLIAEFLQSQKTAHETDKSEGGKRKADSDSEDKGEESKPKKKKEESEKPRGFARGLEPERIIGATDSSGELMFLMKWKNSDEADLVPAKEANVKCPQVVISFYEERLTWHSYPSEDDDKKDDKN
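HP1-beta protein (50 nM final) preincubated 30 min at room temperature with biotinylated H3(1-18)K9me3 peptide (50 nM) in PBS pH 7.4, 0.01% Tween-20, then compound added for 30 min. AlphaScreen streptavidin donor/nickel chelate acceptor beads (10 ug/mL final), 30 min dark, luminescence read.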
Large screens that a line does not name were inactive; ! = repeats disagree. In the library only some 12% were active in any assay of this set; here they are far more common. Calls come from the whole dose curve; as a rule, active = well fitted curve in the direction sought with a large enough effect; inconclusive = small, poorly fitted or top-dose-only effect, or another doubt; inactive = no such curve, though single readings can be large; an effect the other way counts as inactive or inconclusive.

CCn1c(=O)cc(OCC(=O)NCc2ccccc2Cl)c2ccccc21	G9a block inconclusive (no result: Sfp inh, PLK1 PBD inh)
COC(=O)[C@H]1C[C@@H]2CC[C@@H](O)C[C@@H]2N1Cc1c(F)cccc1Cl	none (no result: JMJD2A Tudor, BAZ2B block, G9a block, PLK1 PBD inh, HP1b binding inh)
COc1ccc(NC(=O)C2CCN(C(=O)c3cccs3)CC2)c(OC)c1	JMJD2A Tudor 28µM, PLK1 PBD inh 7.5µM, HP1b binding inh inconclusive
C=CCc1cc(C)ccc1OCCOCCN1CCN(C)CC1	JMJD2A Tudor 7.9µM, BAZ2B block 50µM, G9a block 14µM, Sfp inh 79µM, HP1b binding inh inconclusive
C=C(C)CSc1nc2nc(C)c(Br)cc2[nH]1	G9a block 7.08µM (no result: JMJD2A Tudor, PLK1 PBD inh, HP1b binding inh)
CC(C)(C)OC(=O)NS(=O)(=O)Nc1ccccc1Br	JMJD2A Tudor 35µM (no result: BAZ2B block, G9a block, PLK1 PBD inh)
Cc1ccccc1CN1CCCC(C(=O)N2CCCCC2)C1 (stereo not given)	JMJD2A Tudor 22µM, BAZ2B block 79µM, G9a block 25µM, HP1b binding inh inconclusive
COc1cc2nc(N(CCCN(C)C)C(=O)c3ccc(S(=O)(=O)N(C)C4CCCCC4)cc3)sc2cc1OC	G9a block 45µM (no result: Sfp inh)
Cc1ccccc1C(=O)c1cccn1CC(=O)NCCN1CCN(c2cccc(C)c2C)CC1	JMJD2A Tudor 50µM, BAZ2B block inconclusive, HP1b binding inh inconclusive
CCc1ccc(NC2CC(=O)N(CCc3ccc(OC)c(OC)c3)C2=O)cc1 (stereo not given)	JMJD2A Tudor inconclusive, G9a block 50µM, PLK1 PBD inh 27µM, HP1b binding inh inconclusive
CCN(CC)c1ccc(S(=O)(=O)N2CCCCC2)cc1NC(=O)C1CSC2(C)CCC(=O)N12 (stereo not given)	none (no result: Sfp inh)
CC(=O)c1ccc(NC(=O)CSc2ccc(-c3ccc4c(c3)OCO4)nn2)cc1	JMJD2A Tudor inconclusive
O=C(Cc1cccc(NC(=O)C2CCCN(C(=O)c3ccccc3)C2)c1)Nc1ccc(C(=O)N2CCOCC2)cc1 (stereo not given)	none (no result: BAZ2B block, G9a block, Sfp inh)
CCN(CC)S(=O)(=O)c1ccc(NC(=S)Nc2ccccc2)cc1	none
CCC1CCc2nc3sc(C(=O)Nc4ccc(F)cc4F)c(N)c3cc2C1 (stereo not given)	none (no result: Sfp inh, PLK1 PBD inh)
Cc1cc(-c2nnc(CCC(=O)NCCc3ccccc3F)o2)no1	none (no result: G9a block)
CCSc1ccccc1C(=O)Nc1ccc(S(=O)(=O)NC(C)=O)cc1	JMJD2A Tudor 50.1µM, Sfp inh 25.1µM (no result: G9a block)
Oc1cccc(/C=N/N2CCN(c3ccccn3)CC2)c1	none (no result: G9a block)
CC(C)(C)c1ccc(Cn2nnc3c(=O)[nH]c(C4CCN(C(=O)c5ccco5)CC4)nc32)cc1	JMJD2A Tudor 79µM, BAZ2B block inconclusive, G9a block inconclusive, PLK1 PBD inh inconclusive
CCCCN(C(=O)c1ccccc1Br)C1CCS(=O)(=O)C1 (stereo not given)	none (no result: Sfp inh)
O=C1C=CC2(C=C1)O[C@H](Cc1ccccc1)[C@@H](Cc1ccccc1)O2	PLK1 PBD inh 9.5µM (no result: BAZ2B block, G9a block, Sfp inh)
COc1ccc(NCC(=O)N/N=C/C=C/c2ccccc2[N+](=O)[O-])cc1	JMJD2A Tudor 79.4µM, BAZ2B block 39.8µM, G9a block 11.2µM
CN(c1ccccc1)S(=O)(=O)c1cccc(C(=O)NCC(c2cccs2)N2CCOCC2)c1 (stereo not given)	none (no result: JMJD2A Tudor, BAZ2B block, G9a block, Sfp inh, HP1b binding inh)
CC(C)n1nnc2cc(C(=O)O)ccc21	none (no result: JMJD2A Tudor, BAZ2B block, PLK1 PBD inh, HP1b binding inh)
CCOC(=O)c1ccc(N2C(=O)CC(NC3CCN(C(=O)c4ccc(F)cc4)CC3)C2=O)cc1 (stereo not given)	G9a block 45µM
CCOC(=O)CSc1nnnn1-c1cccc2ccccc12	G9a block 10µM
Cc1cccc(-n2ccc(=O)c(C(=O)O)n2)c1	none
O=C(N/N=C/C=C/c1ccccc1)c1cccnc1	none
CCc1nnc(NC(=O)c2nc(Cl)ccc2Cl)s1	G9a block inconclusive
COC(=O)c1c(C)oc2ccc(N(C(=O)Oc3ccccc3)S(=O)(=O)c3ccc(C(C)(C)C)cc3)cc12	none (no result: Sfp inh, PLK1 PBD inh)
CCCN1C(=O)C2(c3ccccc31)c1c(oc3ccccc3c1=O)C(=O)N2CCCOC(C)C (stereo not given)	none (no result: Sfp inh, PLK1 PBD inh)
Clc1ccc(Cl)c(OCCN2CCCC2)c1	JMJD2A Tudor 32µM, BAZ2B block inconclusive, G9a block 50µM, HP1b binding inh inconclusive
CCOC(=O)C(C(=O)OCC)c1cc(Br)c2noc3c2c1C(=O)c1ccccc1-3	JMJD2A Tudor 50µM, BAZ2B block 7.9µM, G9a block 2.5µM, Sfp inh 0.71µM, PLK1 PBD inh 1.9µM, HP1b binding inh inconclusive
COc1ccc(OC)c(NCc2cccn2-c2nnc(N3CCC(C)CC3)s2)c1	JMJD2A Tudor inconclusive, G9a block 7.94µM, HP1b binding inh inconclusive (no result: Sfp inh, PLK1 PBD inh)
Cc1ccc(Cl)cc1Nc1nc(-c2sc(NC(=O)c3ccccc3)nc2C)cs1	BAZ2B block inconclusive (no result: JMJD2A Tudor, G9a block, PLK1 PBD inh, HP1b binding inh)
c1ccc(-n2c(Cc3cn4ccsc4n3)nnc2N2CCOCC2)cc1	JMJD2A Tudor 50µM, BAZ2B block inconclusive, G9a block inconclusive
CN(C)CCNC(=O)/C(=N\O)c1ccccn1	BAZ2B block inconclusive, G9a block 50µM, Sfp inh inconclusive
Oc1ccc(Cl)cc1CNc1cccc2cccnc12	JMJD2A Tudor inconclusive, BAZ2B block inconclusive
COc1ccccc1NC(=O)Nc1nc(CC(=O)N2CCN(c3ccc(F)cc3)CC2)cs1	JMJD2A Tudor inconclusive, G9a block inconclusive (no result: Sfp inh)
Cc1ccc(OCCCN2C(=O)C(=O)c3cc(C)ccc32)cc1	HP1b binding inh inconclusive
COc1ccccc1/C=C/C=N/N1CCN(Cc2cccc3ccccc23)CC1	JMJD2A Tudor 11µM, BAZ2B block 32µM, G9a block inconclusive, HP1b binding inh inconclusive
COc1cc(/C=N/NC(=O)CCN2CCN(C(c3ccccc3)c3ccccc3)CC2)ccc1O	JMJD2A Tudor inconclusive, BAZ2B block inconclusive, G9a block 79µM, Sfp inh inconclusive
CCc1nn2c(=O)cc(COC(=O)c3ccccc3NC(=O)COc3ccc(F)cc3)nc2s1	none (no result: Sfp inh, PLK1 PBD inh)
CC1=NCC(C)c2c1[nH]c1ccccc21 (stereo not given)	JMJD2A Tudor inconclusive, BAZ2B block inconclusive, G9a block 12.6µM, HP1b binding inh inconclusive
CCOC(=O)c1nn(-c2ccc(C)c(C)c2)c(=O)c(C#N)c1C	G9a block 44.7µM
CN(C)c1ccc(-c2cncnc2NCc2cccnc2)cc1	none (no result: JMJD2A Tudor, BAZ2B block, PLK1 PBD inh, HP1b binding inh)
C(=C\c1ccncc1)/c1ccncc1	none
COc1ccc(/C=N/Nc2nnc(Cc3ccc(OC)c(OC)c3)c(=O)[nH]2)cc1OC	JMJD2A Tudor inconclusive, BAZ2B block inconclusive, Sfp inh 50µM
O=C(O)c1cccc(NC(=O)c2ccc3c(c2)C(=O)N(c2cccc([N+](=O)[O-])c2)C3=O)c1	none
O=c1/c(=C/c2ccc(O)cc2)sc2n1CCCN=2	G9a block inconclusive
O=c1[nH]nc(N=Nc2c(O)[nH]c3ccc(F)cc23)c(=O)[nH]1	none (no result: BAZ2B block, G9a block, Sfp inh)
CCOC(=O)Cc1ccc(NCc2ccc(Cl)cc2)cc1	JMJD2A Tudor inconclusive, BAZ2B block inconclusive, G9a block 50µM
CCOC(=O)c1sc(NC(=O)CCCCl)nc1C	G9a block 50µM
OC(COc1ccc(Br)cc1)CN1CCC(Cc2ccccc2)CC1 (stereo not given)	G9a block 79.4µM
